Hits are enriched below; roughly 4% of the tested compounds scored in any of these assays.
TROY signal inh = TROY signaling inhibition. Q293 LMP1-TROYcd NF-kB luciferase reporter, 4 h. actives 0.98% (n = 360,000). AID 1347056. inhibition, % at 10 µM;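 active = compounds whose plate-normalised and pattern-corrected inhibition of the luciferase reporter signal at the single screening dose is 50% or more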
KKLEB tox = CF airway cell cytotoxicity counter-screen | KKLEB CF airway cells viability, ATPlite luminescence, overnight; active compounds read low; cells stimulated with P. aeruginosa culture filtrate | activity change (cytotoxicity), % at 5 µM | actives 0.36% (n = 360,000);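 active = corrected activity change at or below -50% at 5 µM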
CF NFkB block = cystic fibrosis NF-kB activation inhibition. KKLEB NF-kB-GFP reporter, PAF-induced, GFP fluorescence overnight. inhibition, % at 5 µM. actives 0.86% (n = 360,000). AID 588850;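 active = at least 50% inhibition at 5 µM, scaled per plate between neutral and stimulator controls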;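 also: PAF is a Pseudomonas aeruginosa culture filtrate used as stimulus; plate controls were PAF-stimulated DMSO wells for no effect and unstimulated DMSO wells for full effect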
TWEAK Fn14 block = inhibitors of TWEAK-Fn14 interaction signaling; AID 1159606; actives 2% (n = 360,000); inhibition, % at 10 µM; TWEAK-stimulated Fn14 reporter cells, luciferase luminescence, 8 h; in the data active = inhibition above about 50%
HIF-2a inh = blocks HIF-2a reporter activity; 786-0 RCC cells HIF-2a reporter, luciferase luminescence, overnight; inhibition, % at 18.8 µM; actives 0.72% (n = 360,000); AID 624352;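 active = inhibition of the luminescence signal of 40% or more relative to plate controls, in a single-dose primary screen at 18.75 µM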
Peg3 prom inh = inhibitors of Peg3 promoter | HeLa PEG-Prom luciferase reporter, luminescence, overnight | inhibition, % at 20 µM | actives 1.7% (n = 360,000);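 active = inhibition of at least 50% at 20 µM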
* = called active by the depositor; x = no result shown; ! = not active in a repeat.

SMILES	TROY signal inh	KKLEB tox	CF NFkB block	TWEAK Fn14 block	HIF-2a inh	Peg3 prom inh
O=C(O)Cn1c(-c2ccccc2)cc2ccccc21	-4	0	3	-11	20	4
Cc1cc(Oc2ccc(N)cn2)cc(C)c1Cl	-5	-5	-1	21	12	-12
O=C(N/N=C/c1cc2ccccc2nc1Cl)/C(=C/c1cccs1)NC(=O)c1ccccc1	4	10	-30	17	18	66*
CC(=O)C1=C(C)N(c2ccccc2)C(=O)C1(NS(=O)(=O)c1ccc(N)cc1)C(F)(F)F (configuration not stated)	20	1	18	19	14	0
O=C(NC(c1ccc(Cl)cc1)c1cc(Cl)c2cccnc2c1O)c1cccnc1 (configuration not stated)	3	-4	-12	18	20	66*
Cc1ccc2c(=O)[nH]c(Nc3nc(C)cc(-c4ccccc4)n3)nc2c1	7	-9	-5	1	-18	-6
c1ccc(-n2nnnc2-n2cnc3ccccc32)cc1	31	-1	-4	54*	-2	-13
c1ccc(-c2csc(Nc3ccccn3)n2)cc1	-13	12	-18	53*	-195	-275
O=C(N/N=C/c1c(O)ccc2ccccc12)c1cccc(C(F)(F)F)c1	42	-52*	50	41	-21	68*
CCc1ccccc1NC(=O)Nc1cccn(Cc2ccc(F)cc2)c1=O	9	1	-1	16	0	2
CCn1c2ccccc2c2nnc(SCCCn3c(=O)[nH]c4ccccc43)nc21	32	0	-20	27	27	50*
O=C(N/N=C/c1coc2ccccc2c1=O)c1cc(O)cc(O)c1	13	-13	8	12	21	1
Cc1noc(C)c1NC(=O)Nc1cccc2c1O[C@@H](CN(C)C(=O)Nc1ccc3c(c1)OCO3)[C@@H](C)CN([C@H](C)CO)C2=O	13	-6	6	-9	12	1
Cc1ccc(S(=O)(=O)N2[C@@H](c3ccc(Cl)c(Cl)c3)C(C(=O)O)=C[C@H]2CC2CCCC2)cc1	67*	9	27	11	12	1
O=C(Nc1cc(C(F)(F)F)ccc1N1CCOCC1)c1ccccc1F	x	-12	38	62*	7	10
O=C(N/N=C/c1ccccc1)c1ccc2c(c1)OCO2	-31	5	-10	59*	-126	-106
c1cc(-c2cc3cc(N4CCOCC4)ccc3o2)cs1	38	-70*	-7	65*	-247	-98
Cc1scc(C(=O)NCc2ccco2)c1-c1ccccc1	-1	-9	6	20	-7	25
C[C@@H]1CN([C@H](C)CO)C(=O)CCCn2nncc2CO[C@@H]1CN(C)S(=O)(=O)c1ccc(F)cc1	3	6	2	-9	7	-2
COc1cccc(CN2C(=O)C(C)N(C(=O)c3c(F)cccc3F)c3ccccc32)c1 (configuration not stated)	38	5	6	74*	18	36
C=CCc1cccc(/C=C/c2cc(=O)c3ccccc3[nH]2)c1O	30	7	-11	26	-203	-205
COc1cc(NC(=O)c2ccc(-c3ccnn3C)c3ccoc23)cc(OC)c1OC	7	-10	-7	11	-194	-108
C=CCn1cc(/C=N/Nc2nc3ccccc3[nH]2)c2ccccc21	13	-5	-7	53*	-207	-144
NC(CSS(=O)(=O)O)=NCCC12CC3CC(CC(O)(C3)C1)C2	-3	3	1	10	-18	-36
O=C(/C=C/c1ccccc1[N+](=O)[O-])c1ccccc1Br	-12	-10	22	10	38	96*
SMILES	TROY signal inh	KKLEB tox	CF NFkB block	TWEAK Fn14 block	HIF-2a inh	Peg3 prom inh
O=C(Oc1ccc(C(=S)N2CCCCC2)cc1)c1ccccc1	-32	13	19	-15	7	-9
Cc1ccc(-c2ccc(CN3C(C)C(=O)N(Cc4cn(Cc5ccco5)nn4)CCS3(=O)=O)cc2)c(C)c1 (configuration not stated)	16	2	48	28	-2	10
O=C(c1cc2nc(-c3ccccc3)cc(-c3ccccc3)n2n1)N1CCCC1	18	5	-8	20	24	18
CCC1(OC(=O)CN(C)C)C(=O)OCc2c1cc1n(c2=O)Cc2cc3c(N)cccc3nc2-1 (configuration not stated)	-9	-56*	32	-31	13	39
COc1ccc(NC(=O)Nc2ccc3c(c2)C(=O)N([C@H](C)CO)C[C@H](C)[C@@H](CN(C)S(=O)(=O)c2ccc(OC)cc2)O3)cc1	5	-20	13	-3	19	25
CCc1ccc(-c2nc(CSCC(=O)N3CCN(c4ccccn4)CC3)c(C)o2)cc1	62*	10	-22	81*	58*	45
NC(=NCCCCCCN=C(N)/N=C(\N)Nc1ccc(Cl)cc1)/N=C(\N)Nc1ccc(Cl)cc1	28	23	20	46	24	102*!
COc1ccc(C(=O)/C=C/Nc2cc(C)ccn2)cc1	6	-16	8	75*	-46	-46
CC(C)(C)C1CCc2c(sc(NC(=O)CSc3ncn[nH]3)c2C#N)C1 (configuration not stated)	-18	-23	44	18	27	-7
C=C1C(=O)O[C@H]2[C@H]1[C@@H](O)CC(=C)[C@@H]1CC(=O)[C@@H](C)[C@H]21	18	11	85*	43	26	36
Cc1nc2ccc(Nc3nc4cc(S(=O)(=O)N5CCOCC5)ccc4o3)cc2s1	8	-2	2	10	-19	-33
Cc1ccc(NC(=O)c2ccccc2NS(=O)(=O)c2ccc(Cl)s2)cc1	45	-48	60*	58*	-74	39
CC(C)c1ccc2oc(-c3cc(N)ccc3O)nc2c1	69*	-35	-4	81*	23	3
Cc1ccc2nc(NC(=S)NC(=O)c3ccc(OC(C)C)cc3)sc2c1	-9	-3	-8	-62	-38	-81
Cn1c(SCc2cc(=O)[nH]c(C(C)(C)C)n2)nnc1C(F)(F)F	9	4	3	4	18	16
Nc1cc(N)nc(SCC(=O)N2CCc3ccccc32)n1	x	2	2	1	-131	-143
COc1ccc(/C=N/NC(=O)c2[nH]c3ccc(C)cc3c2-c2ccccc2)c(C(=O)O)c1OC	-6	8	-28	-3	22	-1
CC(=O)N(/N=C1\Sc2ccccc2C1=O)c1ccc(C)cc1C	38	-29	-4	91*	22	30

Source: PubChem BioAssay (Sanford-Burnham Center for Chemical Genomics)
